Source: PubChem
HP1b chromo inh – blocks HP1-beta chromodomain binding to methylated histone tails | P83916 | AlphaScreen HP1-beta / biotin-H3K9me3 peptide binding | Potency, µM (titrated, usually from 114 µM), for inactives: at the highest dose activity change, negative = inhibition, hits mostly inhibitors | actives 0.56% (n = 390,000); further: nearly all actives have a fitted effect of over 70% in size
Target sequence (P83916 whole entry, looked up): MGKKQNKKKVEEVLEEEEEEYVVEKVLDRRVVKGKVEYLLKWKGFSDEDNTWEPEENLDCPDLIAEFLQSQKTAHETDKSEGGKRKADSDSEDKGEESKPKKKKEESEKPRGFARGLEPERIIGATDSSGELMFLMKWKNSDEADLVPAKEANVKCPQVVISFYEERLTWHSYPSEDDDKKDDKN
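Compound inhibition of the preformed complex between 50 nM HP1-beta and 50 nM biotinylated H3K9me3 peptide was read by AlphaScreen. Buffer was PBS pH 7.4 with 0.01% Tween-20. Incubations ran 30 min at room temperature, with 10 ug/mL donor/acceptor beads.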
BAZ2B block – BAZ2B (human) inhibition; Potency, µM (titrated, usually from 114 µM), inactives show at the top dose activity change, negative = inhibition, usual class: inhibitors; Q9UIF8; AlphaScreen BAZ2B-H3K14Ac peptide displacement; actives 4.4% (n = 360,000); further: on the % scale 0 is the no-effect control and ±100 the full control effect; nearly all actives have a fitted effect of over 60% in size
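Compounds, titrated to a top concentration of 110 uM, were incubated 30 min at room temperature with preformed BAZ2B/acetyl-K14 H3 peptide complex (50 nM each). Proximity signal was measured by AlphaScreen after 20 min with beads.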
G9a block – inhibitors of human histone lysine methyltransferase G9a; Q96KQ7; G9a H3K9 monomethylation, AlphaScreen, 2 h; Potency, µM (highest dose often 102 µM), inactives show at the highest dose activity, negative = inhibition, most hits filed as inhibitors; actives 8.8% (n = 350,000); AID 504332; further: on the % scale 0 is the no-effect control and ±100 the full control effect; nearly all actives have a fitted effect of over 75% in size
Target sequence (Q96KQ7 913-1193 limits assumed): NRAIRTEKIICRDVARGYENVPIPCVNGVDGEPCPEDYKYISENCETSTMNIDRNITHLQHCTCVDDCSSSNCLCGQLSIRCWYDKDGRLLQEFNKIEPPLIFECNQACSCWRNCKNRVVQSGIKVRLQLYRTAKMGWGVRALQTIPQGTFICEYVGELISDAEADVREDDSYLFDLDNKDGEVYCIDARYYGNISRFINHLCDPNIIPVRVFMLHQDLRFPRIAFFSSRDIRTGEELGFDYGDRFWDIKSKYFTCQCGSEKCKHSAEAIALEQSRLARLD
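Signal arises when biotinylated H3K9 peptide, once monomethylated, bridges streptavidin donor and antibody-captured acceptor beads. Enzyme at 20 nM was preincubated 15 min with test compounds; peptide 500 nM and SAM 20 uM then reacted for 2 h.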
JMJD2A Tudor inh – blocks the human JMJD2A Tudor domain. AlphaScreen JMJD2A-Tudor / H3K4me3 peptide binding. AID 504339. Potency, µM (titrated, usually from 114 µM), for inactives: at the highest dose activity change, negative = inhibition, actives largely listed as inhibitors. O75164. actives 4.4% (n = 390,000); further: on the % scale 0 is the no-effect control and ±100 the full control effect; nearly all actives have a fitted effect of over 50% in size
Sfp inh – blocks B. subtilis Sfp PPTase activity | Q9F4F7 | Biochemical Sfp PPTase activity, qHTS | Potency, µM, for inactives: largest response in the series, negative = inhibition, usual class: inhibitors | actives 3.5% (n = 310,000) | AID 1490;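 further: the enzyme is Sfp with the accession as filed and its product quenches rhodamine fluorescence; 0% = enzyme reaction without inhibitor and -100% = no enzyme wells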
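With Hepes-Na pH 7.6 buffer containing 10 mM MgCl2, Sfp (15 nM) modified BHQ-2-YbbR (12.5 uM) using rhodamine-CoA (5 uM). Two reads 30 minutes apart at 525/598 nm yielded each well's rate.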
An asterisk follows results filed as active; ? = inconclusive; · = no result given; [ ] = remark or other dose. In the library only some 12% were active in any assay of this set; here they are far more common. The call rests on the fitted dose curve; in most records, active means well fitted curve in the direction sought with a large enough effect; inconclusive means small, poorly fitted or top-dose-only effect, or another doubt; inactive means no such curve, though single readings can be large; an effect the other way counts as inactive or inconclusive. Potency means the concentration at half of the fitted maximal effect.

SMILES	HP1b chromo inh	BAZ2B block	G9a block	JMJD2A Tudor inh	Sfp inh
CCOC(=O)C1CCN(S(=O)(=O)c2ccc(-c3nc4ccccc4s3)s2)CC1	39.5%	-34.2%	35.5µM*	-22.6%	0.3%
Cc1ccc(NC(=O)CCCn2c(=O)c3cccn3c3cccnc32)c(Cl)c1	26.7%	-18.0%	0.1%[59 µM]	-15.4%	·
CCC1(c2ccc(F)cc2)NC(=O)N(CC(=O)Nc2ccccc2C)C1=O (stereo not given)	6.3%	-5.3%	-7.0%	70.8µM*	6.8%
COCCCNCCC(CCC(C)C)c1ccc2c(c1)OCO2 (stereo not given)	?	?	?	20µM*	-15.3%
O=C(Nc1ccc(F)cc1)N1CCOCC1	26.2%	7.3%	14.9%[2.33 µM]	6.3%	8.5%
CCN(CC)S(=O)(=O)c1ccc2nc(CCl)[nH]c2c1	64.3%	-18.6%	50.1µM*	-23.8%	11.4%
COCC(C)n1c(C)cc(C(=O)COC(=O)c2cccn2C)c1C (stereo not given)	-1.0%	·	·	-29.4%	·
COc1cc(C(c2nnnn2C2CCCC2)N2CCc3ccccc3C2)ccc1O (stereo not given)	?	-29.9%	1.78µM*	?	17.8µM*
CCSc1nc(-c2cccc(Cl)c2)nc2c1Cc1c(CO)cnc(C)c1O2	30.3%	-3.5%	0.5%[59 µM]	7.3%	·
N/C(=N\OC(=O)CCCc1ccccc1)c1ccccc1Cl	121.4%	135.9%	138.2%	69.0%	2.7%
COc1ccc(C(=O)CSC2=NS(=O)(=O)c3cc(Cl)ccc3N2)cc1	24.9%	9.5%	56.2µM*	-11.7%	·
Cc1ccc(-c2n[nH]c(=S)n2Cc2ccccc2)cc1	10.7%	-26.7%	1.58µM*	39.8µM*	5.2%
COc1ccc(N=c2scc(-c3ccc(OC)cc3)n2CCO)cc1	?	31.6µM*	?	?	8.8%
COc1ccc(OC)c2sc(N(CCCN(C)C)C(=O)c3ccc(S(=O)(=O)N4CCc5ccccc5C4)cc3)nc12	·	-12.1%	8.91µM*	·	·
CCCCOC(=O)C1CCCC(C)N1 (stereo not given)	-6.1%	-38.5%	28.2µM*	22.4µM*	1.3%
O=C(CN1CCCC1)Nc1ccc(OC(F)(F)F)cc1	?	?	·	0.794µM*	-21.0%
CCCCC[C@H](O)/C=C/[C@H]1C=CC(=O)[C@@H]1CCCCCCC(=O)O	·	·	28.1%[59 µM]	·	8.9%
[O-][n+]1cccc2cccc(O)c21	5.1%[57 µM]	·	·	-14.5%	·
Cc1cc(C)n(/N=C/c2ccccc2O)c(=O)c1	6.8%	50.1µM*	15.8µM*	?	5.2%
Cc1cc(C)n2c(Nc3ccc(C(C)C)cc3)c(-c3ccsc3)nc2n1	13.9%	-12.4%	-34.6%[59 µM]	?	·
O=C(CCCN1C(=O)/C(=C/c2ccccc2Cl)SC1=S)NNC(=O)c1ccccc1Cl	23.3%	-6.4%	10.0%[59 µM]	-3.5%	-17.0%
O/C(=C\c1nc2ccccc2[nH]1)c1cccs1	-3.2%[57 µM]	-29.6%	25.1µM*	-28.8%	-12.3%
O=C(C1CCN(S(=O)(=O)c2ccc(F)cc2)CC1)N1CC=C(c2ccccc2)CC1	19.8%	-3.3%	14.1µM*	-6.3%	9.3%
Cc1ccc(S(=O)(=O)NCCC(=O)Nc2ccc(C)cc2C(=O)c2ccccc2)cc1	-6.9%	-32.1%	4.8%[59 µM]	50.1µM*	-3.2%
CCOC(=O)c1nn(-c2ccc(C)c(C)c2)c(=O)c2c(N)scc12	-28.8%	56.2µM*	2µM*	22.4µM*	8.91µM*
SMILES	HP1b chromo inh	BAZ2B block	G9a block	JMJD2A Tudor inh	Sfp inh
CC(=O)c1c(Cl)nc2cccc3c2c1-c1ccccc1C3=O	3.9%	-27.3%	28.2µM*	-33.6%	-7.4%
COc1ccc(CC(=O)N2CCN(C(=O)Cc3ccc(OC)cc3)CC2)cc1	-14.0%	8.7%	26.9%[59 µM]	?	25.6%
COc1cccc(S(=O)(=O)Nc2ccc3sc(C)nc3c2)c1	25.9%	-8.2%	22.4µM*	79.4µM*	?
COc1ccccc1CN1CCC2(CC1)CCN(C(=O)c1ccncc1)CC2	·	·	-10.9%[12.7 µM]	·	-1.8%
COC(=O)NC(/C(C(=O)OC)=C(\C)NCc1ccccc1)c1ccc(Cl)cc1 (stereo not given)	·	·	·	·	6.6%
FC(F)Oc1ccc(/C=N/c2c(-c3ccc(OC(F)F)cc3)nc3n2CCS3)cc1	?	?	?	50.1µM*	6.3%
COc1ccc(Nc2oc(-c3ccco3)nc2S(=O)(=O)c2ccc(F)cc2)cc1	-6.2%	?	44.7µM*	?	-1.7%
Cc1ccc(C)c(N2CCN(CCCNC(=O)Cn3c(-c4cccs4)cc4ccccc43)CC2)c1	16.3%	35.5µM*	?	?	·
Cc1ccc(C)c(S(=O)(=O)c2nnn3c2nc(N2CCCC2)c2sccc23)c1	29.0%	-14.5%	4.2%[59 µM]	-6.6%	·
Cc1oc(/N=C/c2ccc(Cl)cc2Cl)c(C#N)c1C	21.6%	-2.6%	44.7µM*	-13.9%	4.3%
COc1ccc(Nc2nc(-c3cccc(OC)c3O)nc3ccccc23)cc1	-16.2%	39.8µM*	50.1µM*	?	-17.5%
CCc1cc(C(=O)OCC(=O)N2CCC(c3ccccc3)=N2)sc1C	25.9%	-6.3%	16.1%[12.7 µM]	-16.3%	-11.7%
CC(=O)c1ccc(N2CCOCC2)cc1O	·	·	·	·	17.5%
Cc1onc(-c2ccccc2)c1C(=O)OCC(=O)Nc1ccc(OC(F)(F)F)cc1	74.2%	2.7%	32.4%[2.33 µM]	11.7%	·
O=C(CN1C2=NCCCN2c2ccccc21)c1ccc(Br)s1	9.4%	-33.7%	50.1µM*	-18.5%	-19.6%
COc1ccc(-n2c(C)cc(/C=C3\C(=O)NN(c4ccccc4)C3=O)c2C)cc1	-3.2%	-26.9%	-18.2%	-21.3%	1.2%
Cc1nc(C/C(=N\N)c2ccc(O)cc2O)cs1	7.8%	-22.0%	31.6µM*	-17.3%	-15.3%
Cn1c(=O)[nH]c(=O)c2c1nc(Br)n2C/C=N/NC(N)=S	·	-0.2%	7.0%	·	56.2µM*
COc1ccc(/C=C2\SC(N3CCCCC3)=NC2=O)cc1OC	-21.7%	2.6%	20.9%	-25.2%	17.1%
CCCCCc1cc(=O)oc2c(C(CCN3CCCC(C)C3)c3ccc(OC)cc3)c(OC)cc(OC)c12 (stereo not given)	-15.8%	?	?	?	25.1µM*
CCN1CCN(CC(=O)N2N=C(c3ccc(OC)cc3)CC2c2ccc(OC)cc2)C(=O)C1=O (stereo not given)	-5.9%	-23.4%	3.9%	79.4µM*	16.5%
CC1=CC(C)(C)Nc2ccc(OC(=O)CN3C(=O)CCC3=O)cc21	14.1%	-4.6%	9.4%[12.7 µM]	-6.1%	-5.8%
O=S(=O)(N1CCCCC1)N1CCN(CC(O)COc2ccc3cc(Br)ccc3c2)CC1 (stereo not given)	12.3%	5.1%	6.0%[12.7 µM]	-17.5%	1.9%
Cc1cccc(/C=N/NC(=O)c2ccc(F)cc2)n1	56.1%	10.8%	14.4%	4.4%	39.8µM*
CCO/C=C1/C(=O)N(C(C)=O)c2ccccc21	53.5%	-15.2%	10µM*	-13.3%	?
COc1cc(-c2noc(-c3ccccc3C(=O)NCc3ccco3)n2)cc(OC)c1OC	-3.8%	-23.8%	39.8µM*	-16.0%	19.5%
C=CCN1c2ccccc2[C@]23C[C@@H](C(=O)OC)N(S(=O)(=O)c4ccc(C)cc4)C2=NC(C(=O)OC)=C(C(=O)OC)[C@H]13	·	·	·	·	-7.9%
CC(=O)Nc1nonc1-c1nnc(SCC(=O)Nc2ccc(F)cc2F)n1-c1ccccc1	45.4%	-2.5%	-2.2%[59 µM]	-12.6%	·
